Molecules are shown by their SMILES. Where “and” joins values, the source holds several entries; their conditions need not be identical. Equal entries are not always repeated. Calls of active or inactive are those of the source. Unless noted, no rule for the calls is given here.

The nature of assay [1]: signal quenchers or enhancers, Cy5 substrate/SSB – biochemical, NIH Clinical Collection, E. coli SSB, artefact control for HCV NS3 helicase inhibitor project (AID 743268). The note with it: Cy5-oligo bound E. coli SSB, fluorescence interference.
Assay [2] relates to Hepatitis C virus NS3 helicase. The assay is described as follows: blockers of NS3h binding to DNA – biochemical, fluorescence polarization, NIH Clinical Collection, primary screen (AID 743270). The note with it: NS3 helicase binding to Cy5-dT15 DNA, stronger effect = higher value, concentration not given here.
Assay [3] has as its target Single-stranded DNA-binding protein (Escherichia coli (strain K12)) (UniProt P0AGE0). Kind of assay: SSB-ssDNA binding inhibitors – biochemical, fluorescence polarization, NIH Clinical Collection, counter-screen for HCV NS3 helicase inhibitor project (AID 743271; in the data active = inhibition above about 28%). Conditions: E. coli SSB-DNA binding, stronger effect = higher value, concentration not given here. For orientation: Polarisation of emitted light reports the rotation of a fluorescent probe.

Assay [4] can be described thus: compounds distorting NS3 helicase fluorescence signal – biochemical, NIH Clinical Collection, artefact control for HCV NS3 helicase inhibitor project (AID 743272).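 Also: HCV NS3 helicase with a Cy5 labelled single stranded DNA probe.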 The note with it: fluorescence interference counterscreen, HCV NS3 helicase assay; stronger effect = lower value. For orientation: Counterscreens check selectivity or assay interference.
Assay [5] is described as follows: Wnt pathway potentiators raising nuclear beta-catenin – imaging, WNT3A-conditioned medium, mouse C2C12, NPC library, primary screen (AID 1117326; in the data active = nuclear beta-catenin stimulation mostly above about 4.2%, no sharp cut-off; inactive = mostly below about 10%). The note with it: stronger effect = higher value.
The nature of assay [6]: stimulators of insulin release from INS-1E, primary screen, cell-based, 5 mM glucose, NPC library (AID 1117329;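 active = compound raises insulin release from rat beta cells at 5 mM glucose, no numeric limit stated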). The note with it: rat INS-1E insulin secretion, at 10 µM, stronger effect = higher value.
Assay [7] can be described thus: growth inhibition of GSK3B-pretreated HCT116 cells – cell-based, CellTiter-Glo, 0.2 to 20 µM (AID 1117336;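 active = compounds lowering colon cancer cell viability after pretreatment blocking the GSK3B kinase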). Conditions: HCT116 viability after GSK3B inhibitor, at 20 µM, stronger effect = higher value.
Assay [8] in a line: inhibition of endothelial tube formation, primary screen, imaging, VEGF stimulated, CD31 staining, tube area, NPC library (AID 1117340;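 active = compound that reduces growth-factor-driven endothelial tube area in a mixed cell culture, no cutoff stated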). Conditions: VEGF-stimulated ADSC/ECFC co-culture, at 10 µM, stronger effect = higher value.
Assay [9] can be described thus: GLP1 release stimulators, primary, NCI-H716, NPC library (AID 1117341;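 active = compound raises GLP1 secretion from the human gut endocrine cells, with no numeric limit stated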). Conditions: NCI-H716 cells, at 10 µM, stronger effect = higher value.
Assay [10] in a line: HCT116 colon cancer cell growth inhibition, primary screen, CellTiter-Glo luminescence, NPC library (AID 1117342;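 active = compounds that lower survival of HCT116 colon cancer cells in the luminescence readout, no numeric limit stated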). The note with it: at 20 µM (top of the series). For orientation: Cellular ATP, detected with luciferase, serves as a proxy for viable cell number.
The nature of assay [11]: reduced SW480 viability measured with CellTiter-Glo, NPC library, primary (AID 1117343;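 active = compounds that lower viability of the colon cancer cells in the luminescence readout, with no numeric limit stated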). The note with it: CellTiter-Glo luminescence; at 20 µM (top of the series).
Assay [12] in a line: NPC library primary testing for decreased DLD-1 cell viability via CellTiter-Glo (AID 1117346;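 active = compounds that lower survival of DLD-1 colon cancer cells in the luminescence readout, no cutoff given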). The note with it: DLD-1 viability, CellTiter-Glo luminescence; at 20 µM (top of the series).
The target in assay [13] is 6-phosphogluconate dehydrogenase, decarboxylating (Homo sapiens) (UniProt P52209). Kind of assay: inhibition of human phosphogluconate dehydrogenase – biochemical, recombinant enzyme, NADPH absorbance, primary screen (AID 1159550;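 active = at least 20% inhibition of 6-phosphogluconate dehydrogenase activity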). Conditions: recombinant 6PGD, NADPH absorbance 341 nm; at 10 µM; stronger effect = higher value.
Sequence of 6-phosphogluconate dehydrogenase, decarboxylating (Homo sapiens) (P52209 whole entry, looked up): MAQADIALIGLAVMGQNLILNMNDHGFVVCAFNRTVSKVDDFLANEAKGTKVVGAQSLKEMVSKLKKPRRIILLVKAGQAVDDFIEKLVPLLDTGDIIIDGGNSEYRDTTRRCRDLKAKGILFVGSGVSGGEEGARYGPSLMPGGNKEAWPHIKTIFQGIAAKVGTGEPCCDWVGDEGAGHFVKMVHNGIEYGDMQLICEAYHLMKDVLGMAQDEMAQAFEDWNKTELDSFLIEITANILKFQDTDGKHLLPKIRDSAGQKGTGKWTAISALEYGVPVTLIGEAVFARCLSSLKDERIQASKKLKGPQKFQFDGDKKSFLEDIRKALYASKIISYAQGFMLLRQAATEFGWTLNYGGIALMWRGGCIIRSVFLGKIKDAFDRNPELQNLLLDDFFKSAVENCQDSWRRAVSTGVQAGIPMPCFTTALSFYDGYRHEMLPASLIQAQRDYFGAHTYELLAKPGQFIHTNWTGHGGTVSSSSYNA
The nature of assay [14]: EMT-state selective cytotoxicity in co-culture – imaging, PC-3E GFP, TEM4-18 mCherry, primary screen (AID 1345086;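 active = compounds killing one labelled cell type while sparing the other, by normalised counts and ratio limits, not self-fluorescent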;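 as to all read-outs here: cells exposed to compound for 72 h before imaging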;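 as to red/green cell ratio (normalised): normalised mesenchymal count divided by normalised epithelial count so high means epithelial killing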). Conditions: PC-3E GFP / TEM4-18 mCherry co-culture, imaging cell counts, at 1 µM; for red/green cell ratio (normalised): actives lie on both sides, counts scaled to control wells, 1 = unselective.
Assay [15] can be described thus: MELAS cybrid and Rieske KO viability enhancers – cell-based, MELAS cybrids, Rieske KO mouse fibroblasts, CellTiter-Glo, primary screen (AID 1508586;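 active = mean z-score across replicates of 1.96 or higher in either the MELAS or the Rieske mutant cell line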;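 also: z relative to plate mean and SD of compound and empty wells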). Conditions: low glucose.
Assay [16] has as its target NAD(+) hydrolase SARM1 (Homo sapiens) (UniProt Q6SZW1). Kind of assay: blocking NAD cleavage by SARM1 SAM-TIR – cell lysate, NAD-Glo luminescence (AID 1508614;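 active = compound whose remaining NAD level is above about 45 nM, limit read from the data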;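 also: higher remaining NAD means stronger inhibition of SARM1 NADase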). The note with it: SAM-TIR HEK293T lysate NADase, at 1 µM, stronger effect = higher value.
For assay [17], the target named is Mitogen-activated protein kinase 7 (Homo sapiens) (UniProt Q13164). The assay is described as follows: Gal4-ERK5 driven luciferase induction – cell-based, HTS, primary screen (AID 1508626;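 active = luciferase signal above three times the same-plate solvent-only control wells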;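 also: luciferase driven by Gal4-ERK5 fusion binding five Gal4 sites before minimal TATA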). The note with it: HeLa Gal4-ERK5 transactivation, 18 h, at 5 µM, stronger effect = higher value.
Sequence of Mitogen-activated protein kinase 7 (Homo sapiens) (Q13164 whole entry, looked up, the tested form may be a part): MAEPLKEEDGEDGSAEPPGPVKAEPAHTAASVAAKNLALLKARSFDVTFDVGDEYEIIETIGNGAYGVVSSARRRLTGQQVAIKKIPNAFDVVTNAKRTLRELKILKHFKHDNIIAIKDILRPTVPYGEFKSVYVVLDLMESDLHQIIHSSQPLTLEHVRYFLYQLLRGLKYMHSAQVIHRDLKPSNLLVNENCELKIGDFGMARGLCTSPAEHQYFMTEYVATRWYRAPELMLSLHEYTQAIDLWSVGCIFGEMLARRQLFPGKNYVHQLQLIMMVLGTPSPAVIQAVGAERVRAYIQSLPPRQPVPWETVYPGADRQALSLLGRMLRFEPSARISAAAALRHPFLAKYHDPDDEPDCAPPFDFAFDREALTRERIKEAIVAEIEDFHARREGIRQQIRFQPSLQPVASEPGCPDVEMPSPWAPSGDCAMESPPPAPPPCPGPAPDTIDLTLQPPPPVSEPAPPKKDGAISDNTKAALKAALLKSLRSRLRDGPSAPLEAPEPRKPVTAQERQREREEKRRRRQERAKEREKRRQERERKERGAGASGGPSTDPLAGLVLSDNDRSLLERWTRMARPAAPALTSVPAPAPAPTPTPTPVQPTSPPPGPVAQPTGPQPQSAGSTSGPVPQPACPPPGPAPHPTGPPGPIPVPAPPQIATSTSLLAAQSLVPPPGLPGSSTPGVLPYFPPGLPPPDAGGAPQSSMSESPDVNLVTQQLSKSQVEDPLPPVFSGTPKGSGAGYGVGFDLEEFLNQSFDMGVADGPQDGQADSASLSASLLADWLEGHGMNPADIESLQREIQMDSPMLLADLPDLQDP
A further assay relates to F380Y. The assay is described as follows: BK channel mutant inhibitors and activators – cell-based, U2OS BacMam, thallium flux, beta subunits, selectivity assay, profiling panel (AID 1259406;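 active = thallium flux through the channel raised or lowered by more than 3 SD from vehicle-only wells, actives on both sides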;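 also: initial slope of Thallos dye fluorescence rise after thallium is added; log ratio against the mean of 0.3% DMSO vehicle wells on the same plate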). Conditions: U2OS BacMam BK variants, at 30 µM.
[18] abbreviates: measured here: epithelial PC-3E GFP cell survival.
The mark [19] stands for this setting: measured here: mesenchymal TEM4-18 mCherry cell survival.
Setting [20] is: MELAS cybrid survival, CellTiter-Glo 48 h, stronger effect = higher value.
[21] abbreviates: Rieske KO mouse fibroblast survival, CellTiter-Glo 72 h.

Sequence of NAD(+) hydrolase SARM1 (Homo sapiens) (Q6SZW1 whole entry, looked up, the tested form may be a part): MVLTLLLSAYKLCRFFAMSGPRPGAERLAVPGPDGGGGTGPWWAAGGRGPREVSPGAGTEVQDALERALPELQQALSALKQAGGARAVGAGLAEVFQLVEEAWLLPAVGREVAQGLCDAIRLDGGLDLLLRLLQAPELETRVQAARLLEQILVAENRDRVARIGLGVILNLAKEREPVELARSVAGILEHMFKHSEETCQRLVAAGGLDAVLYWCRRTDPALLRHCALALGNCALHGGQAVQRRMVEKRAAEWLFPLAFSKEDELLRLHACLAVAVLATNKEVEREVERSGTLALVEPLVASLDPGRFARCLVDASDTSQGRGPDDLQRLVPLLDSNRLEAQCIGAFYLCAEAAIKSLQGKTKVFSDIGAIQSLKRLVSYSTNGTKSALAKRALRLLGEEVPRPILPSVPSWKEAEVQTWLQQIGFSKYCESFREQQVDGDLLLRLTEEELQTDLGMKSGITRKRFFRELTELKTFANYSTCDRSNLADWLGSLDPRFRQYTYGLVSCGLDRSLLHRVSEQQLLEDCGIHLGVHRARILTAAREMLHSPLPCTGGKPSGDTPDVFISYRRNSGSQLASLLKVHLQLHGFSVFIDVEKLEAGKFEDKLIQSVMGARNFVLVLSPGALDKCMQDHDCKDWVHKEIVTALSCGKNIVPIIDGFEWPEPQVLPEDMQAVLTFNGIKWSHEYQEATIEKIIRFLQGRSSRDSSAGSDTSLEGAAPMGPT

As to `OC(CCN1CCCCC1)(c1ccccc1)C1CCCCC1` (centres undefined), the results for the fluorescence ratio in assay [1] and in assay [4] were 0.99 (inactive) and 0.95 (inactive), respectively. Moreover, the inhibition in assay [2] was -5.91% (inactive); in [3], -2.76% (inactive); in [13] it was 5.23% (inactive). The nuclear beta-catenin stimulation in [5] (at 10 µM) was -1.1% (inactive); in [5] (stimulation, at 2 µM), 7.5%. For the same molecule, the insulin secretion stimulation in assay [6] was 12.4% (inactive). Further, the viability decrease in assay [7] was -59.3% (inactive). The tube area decrease in assay [8] is 5% (inactive). In assay [9], the GLP1 secretion stimulation was 3.3% (inactive). Besides, the inhibition of viability in assay [10] was 34.2% (inactive). Also, the viability decrease (inhibition) in assay [11] is 67.1% (active); in [12] it was 18.6% (inactive). In addition, the red/green cell ratio (normalised) in assay [14] is 1.08 (inactive). For the same molecule, the normalised cell number in assay [14] (setting [18]) was found to be 0.92; in [14] (setting [19]), 1. Also, the z-score in assay [15] (setting [20]) is 0.423 (inactive); in assay [15] (setting [21]), 0.169. Also, the remaining NAD in [16] is 10 nM (inactive). Also, the luciferase signal in assay [17] was 56 AU (inactive). In the assay on F380Y, the log fold change Tl+ flux was 0.0654 (inactive).
On to `Cc1ccc(Cl)c(Nc2ccccc2C(=O)O)c1Cl`, for which the fluorescence ratio in assay [1] was 0.6 (active); in assay [4], 1 (inactive). The figures for the inhibition in assay [2], in [3] and in [13] were 0.45% (inactive), -0.48% (inactive) and 7.02% (inactive), respectively. Besides, the nuclear beta-catenin stimulation in assay [5] (at 10 µM) was 0.5% (inactive); in [5] (stimulation, at 2 µM), 1.2%. Further, the insulin secretion stimulation in assay [6] is -1.1% (inactive). Besides, the viability decrease in assay [7] is 8.4% (inactive). For the same molecule, the tube area decrease in [8] was 22.9% (inactive). For the same molecule, the GLP1 secretion stimulation in [9] is 5% (inactive). Further, the inhibition of viability in assay [10] was 35.8% (inactive). The viability decrease (inhibition) in assay [11] is 58.5% (active); in assay [12], 78.5% (active). Further, the red/green cell ratio (normalised) in assay [14] is 0.98 (inactive). In addition, the figures for the normalised cell number in assay [14] (setting [18]) and in assay [14] (setting [19]) were 0.92 and 0.9, respectively. The z-score is -0.277 (inactive) and 0.657 (inactive) in assay [15] (setting [20]); -0.131 and 0.573 in assay [15] (setting [21]). Also, the remaining NAD in assay [16] is 10 nM (inactive). For the same molecule, in [17], the luciferase signal was 48 AU (inactive). Also, in the assay on F380Y, the log fold change Tl+ flux is 0.212 (active).
Take `C[C@H](CS)C(=O)N1CCC[C@H]1C(=O)O`: the nuclear beta-catenin stimulation in [5] (at 10 µM) was 0.8% (inactive); in [5] (stimulation, at 2 µM) it was 0.9%. Besides, the insulin secretion stimulation in [6] is -2.3% (inactive). For the same molecule, the viability decrease in assay [7] is -11.6% (inactive). For the same molecule, the tube area decrease in assay [8] is 12.5% (inactive). The GLP1 secretion stimulation in assay [9] is 2.3% (inactive). Besides, the inhibition of viability in assay [10] is -2.6% (inactive). In addition, the viability decrease (inhibition) is 27.6% (inactive) in assay [11] and -2.15% (inactive) in [12]. Moreover, the inhibition in assay [13] is -3.72% (inactive). Also, in [14], the red/green cell ratio (normalised) was 1.1 (inactive). Further, the normalised cell number in assay [14] (setting [18]) was 1.01; in assay [14] (setting [19]), 1.1. For the same molecule, the z-score in [15] (setting [20]) is -0.272 (inactive) and -0.072 (inactive); in [15] (setting [21]) it was -0.06 and -1.18. Also, the remaining NAD in assay [16] was 10 nM (inactive). Moreover, the luciferase signal in assay [17] was 52 AU (inactive). In the assay with F380Y, the log fold change Tl+ flux was -0.0244 (inactive).
Turning to `COc1ccc2cc(CCC(C)=O)ccc2c1`, the results for the fluorescence ratio in assay [1] and in [4] were 0.1 (active) and 0.99 (inactive), respectively. For the same molecule, the inhibition was -1.36% (inactive) in assay [2], 1.05% (inactive) in assay [3] and -24.5% (inactive) in assay [13]. In addition, the nuclear beta-catenin stimulation was 5.3% (inactive) in [5] (at 10 µM) and 3.7% in assay [5] (stimulation, at 2 µM). Besides, the insulin secretion stimulation in assay [6] was 1.5% (inactive). In addition, the viability decrease in assay [7] is -7.2% (inactive). The tube area decrease in assay [8] was -5.2% (inactive). For the same molecule, the GLP1 secretion stimulation in [9] is 0.4% (inactive). The inhibition of viability in [10] was -6.2% (inactive). The viability decrease (inhibition) was 4.5% (inactive) in assay [11] and -3.8% (active) in assay [12]. Also, the red/green cell ratio (normalised) in assay [14] was 1.14 (inactive). Besides, the normalised cell number in assay [14] (setting [18]) is 1.12; in assay [14] (setting [19]), 1.27. For the same molecule, the z-score in assay [15] (setting [20]) is -0.0447 (inactive) and 0.0297 (inactive) and 0.548 (inactive); in assay [15] (setting [21]), -0.132 and -0.0567 and -0.121. In assay [16], the remaining NAD was 10 nM (inactive). The luciferase signal in assay [17] is 92 AU (inactive). Further, the log fold change Tl+ flux in the assay on F380Y is -0.158 (active).

One may read the inhibition as the relative decrease from the control value, in per cent.

These data come from PubChem BioAssay.
